# Results reported in PubChem BioAssay (NCATS).
# Inconclusive results are not listed. Where a call stands in place of a potency, no number is given. Unmarked numbers belong to inactive results. Calls of active or inactive are those of the source. Unless noted, the call rests on the fitted dose curve; in most records, active means well fitted curve in the direction sought with a large enough effect; inconclusive means small, poorly fitted or top-dose-only effect, or another doubt; inactive means no such curve, though single readings can be large; an effect the other way counts as inactive or inconclusive.
# How the values were obtained:
# [1] = molecular target: Aldehyde dehydrogenase, mitochondrial (Homo sapiens) (UniProt P05091); test: qHTS for Inhibitors of the Aldehyde Dehydrogenase Family (ALDH2) Validation screens (AID 2061302; active means well fitted inhibition curve with a large enough effect; title and protocol of this record describe different tests)
# [2] = molecular target: Retinaldehyde dehydrogenase 3 (Homo sapiens) (UniProt P47895); test: qHTS for Inhibitors of the Aldehyde Dehydrogenase Family (ALDH1A3) Validation screen (AID 2061312); further: nearly all actives have a fitted effect of over 45% in size
# [3] = molecular target: Aldehyde dehydrogenase, mitochondrial (Homo sapiens) (UniProt P05091); test: qHTS for Inhibitors of the Aldehyde Dehydrogenase Family (ALDH2) Primary screen (AID 2061308); further: nearly all actives have a fitted effect of over 55% in size
# [4] = molecular target: Retinaldehyde dehydrogenase 3 (Homo sapiens) (UniProt P47895); test: qHTS for Inhibitors of the Aldehyde Dehydrogenase Family (ALDH1A3) Primary screen (AID 2061315)
# [5] = BET inhibitor-based combinations targeting novel dependencies in MECOM-rearranged (r) AML: SET-2 cell line (AID 2202231); settings: SET-2 AML cells viability, CellTiter-Glo luminescence, 48 h; viability: active compounds read low, series mostly up to about 46 µM; further: nearly all actives have a fitted effect of over 35% in size
# Summary of the method: (§1)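 Luminescent ATP readout (CellTiter-Glo) after 48 hr drug exposure gives viability. Curves span 11 concentrations and are normalized to DMSO and empty wells. Activity is reported as area under the curve and its Z-transform within each cell line.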
# [6] = BET inhibitor-based combinations targeting novel dependencies in MECOM-rearranged (r) AML: OCI-AML3 cell line (AID 2202232); settings: Potency: OCI-AML3 viability; further: series mostly up to about 46 µM; nearly all actives have a fitted effect of over 35% in size
# Summary of the method: as §1
# [7] = BET inhibitor-based combinations targeting novel dependencies in MECOM-rearranged (r) AML: MV-4-11 cell line (AID 2202233); further: nearly all actives have a fitted effect of over 45% in size; further: potency means the concentration at half of the fitted maximal effect
# Summary of the method: (§2)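 Luminescent ATP readout (CellTiter-Glo, 15 min at room temperature) after 48 hr drug exposure gave viability. Dose-response curves, normalized to DMSO and empty-well controls, were summarized as area under the curve and its mean-centred Z-score.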
# [8] = BET inhibitor-based combinations targeting novel dependencies in MECOM-rearranged (r) AML: HNT-34 cell line (AID 2202234); further: nearly all actives have a fitted effect of over 35% in size; further: potency means the concentration at half of the fitted maximal effect
# Summary of the method: as §2
# [9] = BET inhibitor-based combinations targeting novel dependencies in MECOM-rearranged (r) AML: AML-191 cell line (AID 2202236; further: nearly all actives have a fitted effect of over 35% in size)
# Summary of the method: as §1
# [10] = BET inhibitor-based combinations targeting novel dependencies in MECOM-rearranged (r) AML: AML-194 cell line (AID 2202237; further: nearly all actives have a fitted effect of over 40% in size)
# Summary of the method: as §1
# [11] = molecular target: Aldehyde dehydrogenase, mitochondrial (Homo sapiens) (UniProt P05091); test: qHTS for Inhibitors of the Aldehyde Dehydrogenase Family (ALDH2) Confirmatory screens (AID 2061303; active means well fitted inhibition curve with a large enough effect; title and protocol of this record describe different tests; further: nearly all actives have a fitted effect of over 45% in size)
# [12] = molecular target: Retinaldehyde dehydrogenase 3 (Homo sapiens) (UniProt P47895); test: qHTS for Inhibitors of the Aldehyde Dehydrogenase Family (ALDH1A3) Confirmatory screens (AID 2061311); further: nearly all actives have a fitted effect of over 60% in size
# [13] = molecular target: Aldehyde dehydrogenase 1A1 (Homo sapiens) (UniProt P00352); test: qHTS for Inhibitors of the Aldehyde Dehydrogenase Family (ALDH1A1) Confirmatory screens (AID 2061316); further: nearly all actives have a fitted effect of over 65% in size
# [14] = BET inhibitor-based combinations targeting novel dependencies in MECOM-rearranged (r) AML: UCSD-AML1 cell line (AID 2202235); further: nearly all actives have a fitted effect of over 40% in size; further: potency means the concentration at half of the fitted maximal effect; on viability (% of control): series mostly up to about 46 µM
# Summary of the method: as §2
smiles,measurement,setting,value
Cc1cn([C@H]2C=C[C@@H](CO)O2)c(=O)[nH]c1=O,Potency,[1],inactive
same,Potency,[2],inactive
CCN(CC)CCCC(C)Nc1ccnc2cc(Cl)ccc12 (centres undefined),Potency,[1],inactive
same,"activity change, negative = inhibition",[3],0.897% [at 11.2 µM]
same,Potency,[2],inactive
same,"activity change, negative = inhibition",[4],6.44% [at 11.2 µM]
same,viability,[5],102%
same,viability (% of control),[6],92.2% [at 8.46 µM]
same,"viability, % of control",[7],101% [at 8.46 µM]
same,Potency,[8],5.39 µM (active)
same,viability (% of control),[9],95.1% [at 8.46 µM]
same,viability (% of control),[10],111% [at 8.46 µM]
NCC(O)C1CCCCCCC1 (centres undefined),Potency,[1],inactive
same,Potency,[2],inactive
NC(N)=NCCCCN=C(N)N,Potency,[1],inactive
same,Potency,[2],inactive
Cc1ccc(S(=O)(=O)NC(=O)NN2CCCCCC2)cc1,Potency,[1],inactive
same,Potency,[11],inactive
same,Potency,[12],inactive
same,Potency,[13],inactive
CC(N)=O,Potency,[1],inactive
same,Potency,[2],inactive
CCC(=O)c1ccc2c(c1)N(CCCN(C)C)c1ccccc1S2,Potency,[1],inactive
same,Potency,[2],inactive
COc1cc2ncnc(Nc3cccc(Cl)c3)c2cc1OC,Potency,[1],inactive
same,Potency,[3],inactive
same,Potency,[2],inactive
same,Potency,[4],inactive
same,Potency,[7],8.33 µM (active)
same,Potency,[8],13.2 µM (active)
same,Potency,[14],18.6 µM (active)
CCCC(C(=O)OCCN(CC)CC)(c1ccccc1)c1ccccc1,Potency,[1],inactive
same,Potency,[2],inactive
Clc1ccc2c(c1)C(N1CCNCC1)=Nc1ccccc1O2,Potency,[1],inactive
same,Potency,[3],inactive
same,Potency,[2],inactive
same,Potency,[4],inactive
CC(C)NC[C@H](O)COc1cccc2ccccc12,Potency,[1],inactive
same,Potency,[2],inactive
NC(N)=[N+]1CCc2ccccc2C1,Potency,[1],inactive
same,Potency,[2],inactive
COc1ccc2c(c1)c(CC(=O)O)c(C)n2C(=O)c1ccc(Cl)cc1,Potency,[1],inactive
same,Potency,[2],inactive
same,viability,[5],114%
same,Potency,[6],inactive
same,Potency,[7],inactive
same,Potency,[8],inactive
same,Potency,[14],inactive
same,Potency,[9],inactive
same,Potency,[10],inactive
C[N+](C)(C)CCO,Potency,[1],inactive
same,Potency,[2],inactive
OC(CCN1CCCCC1)(c1ccccc1)C1CCCCC1 (centres undefined),Potency,[1],inactive
same,Potency,[2],inactive
O=c1cc(-c2ccccc2)[nH]c2nc(Cl)ccc12,Potency,[1],inactive
same,Potency,[2],inactive
C=C[C@H]1CN2CC[C@@H]1C[C@@H]2[C@@H](O)c1ccnc2ccc(OC)cc12,Potency,[1],inactive
same,Potency,[2],inactive
C[C@@H]1C(=O)NC2=Nc3cccc(Cl)c3CN21,Potency,[1],inactive
same,Potency,[2],inactive
NC1[C@H]2CN(c3nc4c(cc3F)c(=O)c(C(=O)O)cn4-c3ccc(F)cc3F)C[C@@H]12 (some centres undefined),Potency,[1],inactive
same,Potency,[2],inactive
CC(C)OC(=O)C(C)(C)Oc1ccc(C(=O)c2ccc(Cl)cc2)cc1,Potency,[1],inactive
same,Potency,[2],inactive
O=C(O)c1cccnc1Nc1cccc(C(F)(F)F)c1,Potency,[1],inactive
same,Potency,[2],inactive
CC1=C(C(=O)O)N2C(=O)[C@@H](NC(=O)C(N)C3=CCC=CC3)[C@H]2SC1 (some centres undefined),Potency,[1],inactive
same,Potency,[2],inactive
CC(C)(Oc1ccc(CCNC(=O)c2ccc(Cl)cc2)cc1)C(=O)O,Potency,[1],inactive
same,Potency,[2],inactive
O=C1NC(O)=NC1(c1ccccc1)c1ccccc1,Potency,[1],inactive
same,Potency,[2],inactive
CC(=O)[C@H]1CC[C@H]2[C@@H]3CCC4=CC(=O)CC[C@]4(C)[C@H]3CC[C@]12C,Potency,[1],inactive
same,Potency,[2],inactive
O=Nc1c(-c2c(O)[nH]c3ccccc23)[nH]c2ccccc12,Potency,[1],inactive
same,Potency,[2],inactive
CN(C)CC[C@@H](c1ccc(Br)cc1)c1ccccn1,Potency,[1],inactive
same,Potency,[2],inactive
CC(=O)O[C@H]1C[C@@H]2CC[C@@H]3[C@H](CC[C@@]4(C)[C@H]3C[C@H]([N+]3(C)CCCCC3)[C@@H]4OC(C)=O)[C@@]2(C)C[C@@H]1[N+]1(C)CCCCC1,Potency,[1],inactive
same,Potency,[2],inactive
CC1=C(CC(=O)O)c2cc(F)ccc2/C1=C\c1ccc(S(C)(=O)=O)cc1,Potency,[1],inactive
same,Potency,[2],inactive
CCn1cc(C(=O)O)c(=O)c2ccc(C)nc21,Potency,[1],inactive
same,Potency,[2],inactive
NC(N)=NCCC[C@H](N)C(=O)O,Potency,[1],inactive
same,Potency,[2],inactive
CN(C)CCCN1c2ccccc2Sc2ccc(C(F)(F)F)cc21,Potency,[1],inactive
same,Potency,[2],inactive
Cn1c(=O)c2c(ncn2C)n(C)c1=O,Potency,[1],inactive
same,Potency,[2],inactive
same,viability,[5],97.8%
same,Potency,[6],inactive
same,Potency,[7],inactive
same,Potency,[8],inactive
same,Potency,[14],inactive
same,Potency,[9],inactive
same,Potency,[10],inactive
CCN(CC)C(=O)c1ccc(O)c(OC)c1,Potency,[1],inactive
same,Potency,[2],inactive
C[C@H](NC(CCc1ccccc1)C(=O)O)C(=O)N1CCC[C@H]1C(=O)O (some centres undefined),Potency,[1],inactive
same,Potency,[2],inactive
C[N+](C)(C)CCOP(=O)(O)OP(=O)([O-])OC[C@H]1O[C@@H](n2ccc(N)nc2=O)[C@H](O)[C@@H]1O,Potency,[1],inactive
same,Potency,[2],inactive
NC(=O)c1ccccc1,Potency,[1],inactive
same,Potency,[2],inactive
CN1Cc2c(N)cccc2C(c2ccccc2)C1 (centres undefined),Potency,[1],inactive
same,Potency,[2],inactive
CN=C(NC#N)NCCSCc1nc[nH]c1C,Potency,[1],inactive
same,Potency,[2],inactive
C=CC[C@H](N)C(=O)O,Potency,[1],inactive
same,Potency,[2],inactive
O=C1NCC2(CCN(CCc3ccccc3)CC2)O1,Potency,[1],inactive
same,Potency,[2],inactive
COc1cc2c(cc1O)CC[C@@H]1[C@@H]2CC[C@]2(C)[C@@H](O)CC[C@@H]12,Potency,[1],inactive
same,Potency,[2],inactive
N[C@@H](Cc1c[nH]c2ccccc12)C(=O)O,Potency,[1],inactive
same,Potency,[2],inactive
CCC(CO)Nc1nc(NCc2ccccc2)c2ncn(C(C)C)c2n1 (centres undefined),Potency,[1],inactive
same,Potency,[2],inactive
O=C1CCC(c2ccc(-n3ccnc3)cc2)=NN1,Potency,[1],inactive
same,Potency,[2],inactive
O=C(O)/C=C/c1cnc[nH]1,Potency,[1],inactive
same,Potency,[2],inactive
Nc1ccn([C@@H]2O[C@H](CO)[C@@H](O)[C@@H]2O)c(=O)n1,Potency,[1],inactive
same,Potency,[2],inactive
Cc1ccc(Cl)c(Nc2ccccc2C(=O)O)c1Cl,Potency,[1],inactive
same,Potency,[2],inactive
CC(C)NC[C@H](O)c1ccc(O)c(O)c1,Potency,[1],inactive
same,Potency,[2],inactive
